{"source": "ChEMBL document CHEMBL1961873", "about": "“Compounds: GSK PKIS; Assays: Nanosyn kinase panel” (2012)", "note": "Values joined by “and” are separate entries in the source; they are usually repeats but may differ in a detail not shown here. Equal entries are not always repeated."}
{"target": "Vascular endothelial growth factor receptor 1 (Homo sapiens) (UniProt P17948)", "sequence (P17948 whole entry)": "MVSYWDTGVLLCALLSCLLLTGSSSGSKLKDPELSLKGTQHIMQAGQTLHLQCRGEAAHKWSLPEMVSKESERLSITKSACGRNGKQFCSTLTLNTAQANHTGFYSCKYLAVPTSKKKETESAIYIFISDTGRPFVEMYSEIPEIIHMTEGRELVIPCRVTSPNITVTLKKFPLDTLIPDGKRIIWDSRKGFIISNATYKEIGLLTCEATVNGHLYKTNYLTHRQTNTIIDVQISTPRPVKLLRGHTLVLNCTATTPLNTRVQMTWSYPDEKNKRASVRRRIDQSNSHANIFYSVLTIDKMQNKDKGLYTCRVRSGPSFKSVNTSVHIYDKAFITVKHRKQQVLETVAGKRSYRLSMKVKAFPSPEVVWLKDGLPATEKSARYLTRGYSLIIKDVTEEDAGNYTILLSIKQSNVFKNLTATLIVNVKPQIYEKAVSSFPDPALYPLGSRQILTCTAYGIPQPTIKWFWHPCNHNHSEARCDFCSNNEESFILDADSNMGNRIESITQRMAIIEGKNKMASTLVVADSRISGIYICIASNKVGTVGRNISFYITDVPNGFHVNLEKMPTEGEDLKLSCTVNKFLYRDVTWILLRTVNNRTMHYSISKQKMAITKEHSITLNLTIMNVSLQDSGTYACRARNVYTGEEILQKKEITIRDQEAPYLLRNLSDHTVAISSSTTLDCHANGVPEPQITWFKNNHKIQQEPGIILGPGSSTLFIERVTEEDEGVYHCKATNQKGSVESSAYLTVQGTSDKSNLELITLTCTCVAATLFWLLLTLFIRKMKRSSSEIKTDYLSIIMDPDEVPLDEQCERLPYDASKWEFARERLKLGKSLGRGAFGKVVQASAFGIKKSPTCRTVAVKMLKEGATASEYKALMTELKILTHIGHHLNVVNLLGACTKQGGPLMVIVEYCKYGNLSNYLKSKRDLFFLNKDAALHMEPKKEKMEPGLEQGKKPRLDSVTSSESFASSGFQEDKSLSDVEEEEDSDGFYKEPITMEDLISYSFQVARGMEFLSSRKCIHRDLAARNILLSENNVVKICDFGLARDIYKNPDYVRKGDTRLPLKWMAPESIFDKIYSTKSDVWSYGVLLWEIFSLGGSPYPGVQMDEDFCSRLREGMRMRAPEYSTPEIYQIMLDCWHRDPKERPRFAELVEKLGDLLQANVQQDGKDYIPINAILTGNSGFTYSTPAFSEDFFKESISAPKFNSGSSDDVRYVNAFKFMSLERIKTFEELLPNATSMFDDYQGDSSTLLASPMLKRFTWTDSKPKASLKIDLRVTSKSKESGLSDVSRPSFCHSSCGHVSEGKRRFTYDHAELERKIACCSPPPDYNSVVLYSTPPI", "settings": "at 1 µM", "units": {"inhibition": "%"}}
{"smiles": "Cc1c2ccc(N(C)c3ccnc(Nc4cccc(S(N)(=O)=O)c4)n3)cc2nn1C", "inhibition": 94}
{"smiles": "CNC(=O)c1ncccc1Nc1nc(Nc2cc3c(cc2OC)CCCN3C(=O)CN(C)C)nc2[nH]ccc12", "inhibition": -0.67}
{"smiles": "COC(=O)Nc1nc2cc(Oc3ccc(NC(=O)Nc4ccccc4)cc3)ccc2[nH]1", "inhibition": 22.1}
{"target": "Receptor-type tyrosine-protein kinase FLT3 (Homo sapiens) (UniProt P36888)", "sequence (P36888 whole entry)": "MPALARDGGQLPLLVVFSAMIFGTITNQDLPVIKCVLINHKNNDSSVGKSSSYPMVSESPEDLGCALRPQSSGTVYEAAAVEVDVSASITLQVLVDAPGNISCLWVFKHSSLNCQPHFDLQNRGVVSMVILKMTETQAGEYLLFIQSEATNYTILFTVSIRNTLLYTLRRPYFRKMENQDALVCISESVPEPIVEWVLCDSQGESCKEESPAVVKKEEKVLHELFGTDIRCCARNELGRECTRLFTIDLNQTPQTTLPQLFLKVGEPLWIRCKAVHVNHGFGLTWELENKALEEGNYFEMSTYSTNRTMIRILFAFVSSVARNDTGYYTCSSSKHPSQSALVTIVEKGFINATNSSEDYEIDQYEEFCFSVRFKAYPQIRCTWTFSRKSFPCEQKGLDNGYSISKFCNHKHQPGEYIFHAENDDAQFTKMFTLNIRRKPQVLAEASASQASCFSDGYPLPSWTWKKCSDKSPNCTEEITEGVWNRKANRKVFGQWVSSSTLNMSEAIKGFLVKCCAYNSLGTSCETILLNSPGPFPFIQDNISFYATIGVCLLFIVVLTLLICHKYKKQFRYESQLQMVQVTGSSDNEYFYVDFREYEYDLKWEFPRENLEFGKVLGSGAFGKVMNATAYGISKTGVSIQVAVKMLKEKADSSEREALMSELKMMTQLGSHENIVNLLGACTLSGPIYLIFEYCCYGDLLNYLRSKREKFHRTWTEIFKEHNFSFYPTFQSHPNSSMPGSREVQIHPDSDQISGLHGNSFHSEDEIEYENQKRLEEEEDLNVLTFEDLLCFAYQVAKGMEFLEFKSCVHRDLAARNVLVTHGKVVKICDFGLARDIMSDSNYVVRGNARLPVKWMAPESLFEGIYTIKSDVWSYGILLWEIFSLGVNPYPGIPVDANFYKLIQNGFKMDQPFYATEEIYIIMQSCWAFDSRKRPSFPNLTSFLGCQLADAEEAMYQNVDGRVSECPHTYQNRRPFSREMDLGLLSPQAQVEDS", "settings": "at 0.1 µM"}
{"smiles": "CC1=C(C(=O)Nc2ccc3[nH]nc(C)c3c2)C(c2ccc(C(F)(F)F)cc2)CC(=O)N1", "note": "(stereo not given)", "inhibition": "-0.53%"}
{"smiles": "COc1cc(N2CCN(C(C)C)CC2)ccc1Nc1nc(Nc2cccc3ncccc23)c2cc[nH]c2n1", "inhibition": "0.08%"}
{"smiles": "COc1cc(Nc2ncc(-c3ccccc3)o2)cc(OC)c1", "inhibition": "71.8%"}
{"smiles": "COc1cccc(Nc2nccc(-c3cnn4ncccc34)n2)c1", "inhibition": "33%"}
{"smiles": "O=C(Nc1n[nH]c2nnc(-c3cccnc3)cc12)C1CC1", "inhibition": "-0.64%"}
{"smiles": "CN1CCN(Cc2ccc(-c3cc4ncnc(Nc5ccc(OCc6cccc(F)c6)c(Cl)c5)c4s3)o2)CC1", "inhibition": "3.12% and 0.52%"}
{"smiles": "CCCNc1cccc(-n2ncc3c(N/N=C/c4ccncc4)ncnc32)c1", "inhibition": "4.53%"}
{"smiles": "CS(=O)(=O)Nc1ccc(-c2ccc3c(NC(=O)C4CC4)n[nH]c3c2)cc1", "inhibition": "-0.08%"}
{"smiles": "COc1cccc(-n2ncc3c(N/N=C/c4ccc(C(=O)NCCN(C)C)cc4)ncnc32)c1", "inhibition": "14%"}
{"smiles": "O=C(O[C@H]1CN[C@H](C#Cc2cc3ncnc(Nc4ccc(OCc5cccc(F)c5)c(Cl)c4)c3s2)C1)N1CCOCC1", "inhibition": "3.48%"}
{"smiles": "O=C(O[C@H]1CN[C@H](C#Cc2cc3ncnc(Nc4ccc5c(cnn5Cc5ccccc5)c4)c3s2)C1)N1CCOCC1", "inhibition": "-2.76%"}
{"smiles": "CCn1c(-c2nonc2N)nc2cncc(C(=O)NCCNC)c21", "inhibition": "0.34%"}
{"smiles": "O=C(O[C@H]1CN[C@H](C#Cc2cc3ncnc(Nc4ccc5c(ccn5Cc5cc(F)ccc5F)c4)c3s2)C1)N1CCOCC1", "inhibition": "1.02%"}
{"smiles": "c1ccc(-c2n[nH]cc2-c2ccnc(-c3ccc(OCCn4ccnc4)cc3)c2)nc1", "inhibition": "-0.04%"}
{"smiles": "COc1cc2c(cc1Nc1nc(Nc3cccc(F)c3C(N)=O)c3cc[nH]c3n1)N(C(=O)CN1CCN(C(C)C)CC1)CC2", "inhibition": "1.14%"}
{"smiles": "CNC(=O)c1cncc(/C=C/c2ccccc2C)c1", "inhibition": "1.85%"}
{"smiles": "N#Cc1cccc(Nc2ncc(-c3ccccc3)o2)c1", "inhibition": "12%"}
{"smiles": "CCN1CCC(C(=O)Nc2n[nH]c3nnc(-c4cccc(F)c4F)cc23)CC1", "inhibition": "1.71%"}
{"smiles": "Nc1nonc1-c1nc2cnccc2n1C1CC1", "inhibition": "-0.66% and 0.33%"}
{"smiles": "O=C1Nc2ccccc2/C1=C1\\CCc2cc(O)ccc21", "inhibition": "40.7%"}
{"smiles": "Fc1ccc(Nc2nccc(-c3c(-c4ccc(C(F)(F)F)cc4)nn4ncccc34)n2)cc1F", "inhibition": "1.11%"}
{"smiles": "CCS(=O)(=O)c1ccc(OC)c(Nc2ncc(-c3cccc(F)c3)o2)c1", "inhibition": "23.3%"}
{"smiles": "OCCCNc1nccc(-c2c(-c3ccc(F)cc3)nn3cc(C(F)(F)F)ccc23)n1", "inhibition": "1.66%"}
{"smiles": "CN(c1ccc(NC(=O)NCCN2CCOCC2)cc1)c1ccnc(Nc2ccc(CS(C)(=O)=O)cc2)n1", "inhibition": "56.4%"}
{"smiles": "Nc1nccc(-c2c(-c3ccc(F)cc3)ncn2C2CCNCC2)n1", "inhibition": "-1.21% and 1.71%"}
{"smiles": "CC1(C)CC(n2cnc(-c3ccc(F)cc3)c2-c2ccnc(N)n2)CC(C)(C)N1", "inhibition": "0.9%"}
{"smiles": "Cn1c(-c2nonc2N)nc2cnccc21", "inhibition": "4.49%"}
{"smiles": "COc1ccc2ncn(-c3cc(O[C@H](C)c4ccccc4C(F)(F)F)c(C(N)=O)s3)c2c1", "inhibition": "-1.48%"}
{"smiles": "Cc1c2ccc(N(C)c3ccnc(Nc4cccc(S(N)(=O)=O)c4)n3)cc2nn1C", "inhibition": "2.48%"}
{"smiles": "CNC(=O)c1ncccc1Nc1nc(Nc2cc3c(cc2OC)CCCN3C(=O)CN(C)C)nc2[nH]ccc12", "inhibition": "3.6%"}
{"smiles": "COC(=O)Nc1nc2cc(Oc3ccc(NC(=O)Nc4ccccc4)cc3)ccc2[nH]1", "inhibition": "5.43%"}
{"target": "Receptor-type tyrosine-protein kinase FLT3 (Homo sapiens) (UniProt P36888)", "settings": "at 1 µM"}
{"smiles": "CC1=C(C(=O)Nc2ccc3[nH]nc(C)c3c2)C(c2ccc(C(F)(F)F)cc2)CC(=O)N1", "note": "(stereo not given)", "inhibition": "3.38%"}
{"smiles": "COc1cc(N2CCN(C(C)C)CC2)ccc1Nc1nc(Nc2cccc3ncccc23)c2cc[nH]c2n1", "inhibition": "1.34%"}
{"smiles": "COc1cc(Nc2ncc(-c3ccccc3)o2)cc(OC)c1", "inhibition": "90.5%"}
{"smiles": "COc1cccc(Nc2nccc(-c3cnn4ncccc34)n2)c1", "inhibition": "78.9%"}
{"smiles": "O=C(Nc1n[nH]c2nnc(-c3cccnc3)cc12)C1CC1", "inhibition": "1.54%"}
{"smiles": "CN1CCN(Cc2ccc(-c3cc4ncnc(Nc5ccc(OCc6cccc(F)c6)c(Cl)c5)c4s3)o2)CC1", "inhibition": "1.99% and 2.76%"}
{"smiles": "CCCNc1cccc(-n2ncc3c(N/N=C/c4ccncc4)ncnc32)c1", "inhibition": "17.6%"}
{"smiles": "CS(=O)(=O)Nc1ccc(-c2ccc3c(NC(=O)C4CC4)n[nH]c3c2)cc1", "inhibition": "5.66%"}
{"smiles": "COc1cccc(-n2ncc3c(N/N=C/c4ccc(C(=O)NCCN(C)C)cc4)ncnc32)c1", "inhibition": "54.9%"}
{"smiles": "O=C(O[C@H]1CN[C@H](C#Cc2cc3ncnc(Nc4ccc(OCc5cccc(F)c5)c(Cl)c4)c3s2)C1)N1CCOCC1", "inhibition": "2.29%"}
{"smiles": "O=C(O[C@H]1CN[C@H](C#Cc2cc3ncnc(Nc4ccc5c(cnn5Cc5ccccc5)c4)c3s2)C1)N1CCOCC1", "inhibition": "-3.41%"}
{"smiles": "CCn1c(-c2nonc2N)nc2cncc(C(=O)NCCNC)c21", "inhibition": "4.29%"}
{"smiles": "O=C(O[C@H]1CN[C@H](C#Cc2cc3ncnc(Nc4ccc5c(ccn5Cc5cc(F)ccc5F)c4)c3s2)C1)N1CCOCC1", "inhibition": "2.83%"}
{"smiles": "c1ccc(-c2n[nH]cc2-c2ccnc(-c3ccc(OCCn4ccnc4)cc3)c2)nc1", "inhibition": "2.15%"}
{"smiles": "COc1cc2c(cc1Nc1nc(Nc3cccc(F)c3C(N)=O)c3cc[nH]c3n1)N(C(=O)CN1CCN(C(C)C)CC1)CC2", "inhibition": "0.93%"}
{"smiles": "CNC(=O)c1cncc(/C=C/c2ccccc2C)c1", "inhibition": "1.3%"}
{"smiles": "N#Cc1cccc(Nc2ncc(-c3ccccc3)o2)c1", "inhibition": "61.8%"}
{"smiles": "CCN1CCC(C(=O)Nc2n[nH]c3nnc(-c4cccc(F)c4F)cc23)CC1", "inhibition": "6.05%"}
{"smiles": "Nc1nonc1-c1nc2cnccc2n1C1CC1", "inhibition": "4.5% and 3.82%"}
{"smiles": "O=C1Nc2ccccc2/C1=C1\\CCc2cc(O)ccc21", "inhibition": "85.5%"}
{"smiles": "Fc1ccc(Nc2nccc(-c3c(-c4ccc(C(F)(F)F)cc4)nn4ncccc34)n2)cc1F", "inhibition": "4.52%"}
{"smiles": "CCS(=O)(=O)c1ccc(OC)c(Nc2ncc(-c3cccc(F)c3)o2)c1", "inhibition": "74.5%"}
{"smiles": "OCCCNc1nccc(-c2c(-c3ccc(F)cc3)nn3cc(C(F)(F)F)ccc23)n1", "inhibition": "3.11%"}
{"smiles": "CN(c1ccc(NC(=O)NCCN2CCOCC2)cc1)c1ccnc(Nc2ccc(CS(C)(=O)=O)cc2)n1", "inhibition": "83.7%"}
{"smiles": "Nc1nccc(-c2c(-c3ccc(F)cc3)ncn2C2CCNCC2)n1", "inhibition": "-2.93% and 1.86%"}
{"smiles": "CC1(C)CC(n2cnc(-c3ccc(F)cc3)c2-c2ccnc(N)n2)CC(C)(C)N1", "inhibition": "-0.24%"}
{"smiles": "Cn1c(-c2nonc2N)nc2cnccc21", "inhibition": "1.55%"}
{"smiles": "COc1ccc2ncn(-c3cc(O[C@H](C)c4ccccc4C(F)(F)F)c(C(N)=O)s3)c2c1", "inhibition": "8.06%"}
{"smiles": "Cc1c2ccc(N(C)c3ccnc(Nc4cccc(S(N)(=O)=O)c4)n3)cc2nn1C", "inhibition": "15%"}
{"smiles": "CNC(=O)c1ncccc1Nc1nc(Nc2cc3c(cc2OC)CCCN3C(=O)CN(C)C)nc2[nH]ccc12", "inhibition": "4.13%"}
{"smiles": "COC(=O)Nc1nc2cc(Oc3ccc(NC(=O)Nc4ccccc4)cc3)ccc2[nH]1", "inhibition": "14.2%"}
